Assay outcomes (PubChem)
RECQ1 inh-1 – blocks DNA unwinding by human RECQ1. Potency, µM (top dose mostly 57.3 µM), usual class: inhibitors. P46063. RECQ1 DNA unwinding, red fluorescence kinetic read. AID 2549. actives 0.54% (n = 240,000); also: nearly all actives have a fitted effect of over 30% in size
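50 nM RECQ1T1 preincubated 15 min with compound in Tris pH 8.0 buffer with MgCl2, DTT, Tween-20 and 2.5 ug/ml poly(dI-dC); started with 200 nM TAMRA/BHQ-2 forked duplex and 2 mM ATP. Unwinding read as fluorescence (525/598 nm), two reads 2 h apart.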
BLM helicase inh-1 – blocks DNA unwinding by human BLM helicase; recombinant BLM DNA unwinding, fluorescence dequenching; Potency, µM (series often up to 56.1 µM), most hits filed as inhibitors; actives 0.2% (n = 350,000); P54132; AID 2528; also: nearly all actives have a fitted effect of over 35% in size
L3MBTL1 block – blocks human L3MBTL1. AID 485360. Potency, µM (series often up to 57.1 µM), most hits filed as inhibitors. AlphaScreen L3MBTL1–H3K9me1 peptide binding. actives 0.66% (n = 230,000); also: nearly all actives have a fitted effect of over 60% in size
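L3MBTL1 50 nM + b-AHA-H3(1-15)K9me1 75 nM, 30 min RT; compound added, 30 min RT; streptavidin donor/Ni-chelate acceptor beads 10 ug/mL each final, 30 min RT dark; AlphaScreen read.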
WRN helicase inh-1 – blocks human WRN helicase; Q14191; WRN helicase unwinding, fluorescent forked duplex, kinetic; Potency, µM (titrated, usually from 114 µM), hits mostly inhibitors; actives 0.46% (n = 360,000); AID 651768; also: nearly all actives have a fitted effect of over 55% in size
Target sequence (Q14191 whole entry, looked up): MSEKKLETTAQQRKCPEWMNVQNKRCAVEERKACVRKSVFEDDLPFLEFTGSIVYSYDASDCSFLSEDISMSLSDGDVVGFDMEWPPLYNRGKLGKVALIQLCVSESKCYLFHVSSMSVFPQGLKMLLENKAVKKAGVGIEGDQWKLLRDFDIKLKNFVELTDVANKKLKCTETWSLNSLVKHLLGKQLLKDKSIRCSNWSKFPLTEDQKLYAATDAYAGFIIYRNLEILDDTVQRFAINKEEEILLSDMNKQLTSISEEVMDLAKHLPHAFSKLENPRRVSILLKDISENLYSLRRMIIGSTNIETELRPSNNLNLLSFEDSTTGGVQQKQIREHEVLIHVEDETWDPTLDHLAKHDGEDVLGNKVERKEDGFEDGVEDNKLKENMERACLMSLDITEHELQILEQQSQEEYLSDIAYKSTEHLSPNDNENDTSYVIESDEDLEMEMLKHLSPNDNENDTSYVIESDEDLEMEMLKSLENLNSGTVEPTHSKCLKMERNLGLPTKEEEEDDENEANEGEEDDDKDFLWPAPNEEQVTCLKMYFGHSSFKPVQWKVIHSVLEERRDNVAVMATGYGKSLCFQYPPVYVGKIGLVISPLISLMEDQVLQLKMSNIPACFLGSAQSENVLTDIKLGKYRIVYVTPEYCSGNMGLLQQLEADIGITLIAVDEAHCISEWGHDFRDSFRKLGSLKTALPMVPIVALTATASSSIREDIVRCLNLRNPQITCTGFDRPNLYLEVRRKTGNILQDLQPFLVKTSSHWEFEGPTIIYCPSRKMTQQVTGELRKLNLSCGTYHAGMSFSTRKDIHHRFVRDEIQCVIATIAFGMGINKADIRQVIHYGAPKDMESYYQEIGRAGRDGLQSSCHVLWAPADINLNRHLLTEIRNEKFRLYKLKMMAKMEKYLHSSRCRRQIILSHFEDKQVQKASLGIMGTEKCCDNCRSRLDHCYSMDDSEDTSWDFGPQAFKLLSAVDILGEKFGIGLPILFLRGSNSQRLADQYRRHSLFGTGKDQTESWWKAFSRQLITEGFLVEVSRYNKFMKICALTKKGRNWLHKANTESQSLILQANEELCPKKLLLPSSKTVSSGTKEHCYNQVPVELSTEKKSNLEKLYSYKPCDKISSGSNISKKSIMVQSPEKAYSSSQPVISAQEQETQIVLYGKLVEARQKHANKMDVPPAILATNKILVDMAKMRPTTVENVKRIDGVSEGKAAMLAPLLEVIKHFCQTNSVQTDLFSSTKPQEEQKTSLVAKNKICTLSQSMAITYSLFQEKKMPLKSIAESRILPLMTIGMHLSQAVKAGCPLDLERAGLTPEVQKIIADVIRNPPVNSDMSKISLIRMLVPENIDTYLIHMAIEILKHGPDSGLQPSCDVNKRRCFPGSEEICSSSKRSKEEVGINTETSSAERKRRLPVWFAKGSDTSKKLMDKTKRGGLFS
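Enzyme (20 nM final) and test compound sit together 15 min at room temperature before substrate addition. Substrate is a single-forked duplex oligonucleotide (100 nM) labelled with fluorophore and quencher, with 2 mM ATP; helicase unwinding raises red fluorescence, read kinetically.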
FEN1 inh-1 – inhibitors of human flap endonuclease 1; Potency, µM (top dose mostly 114 µM), usual class: inhibitors; P39748; actives 0.35% (n = 390,000); Recombinant FEN1 flap cleavage, fluorescence, 15 min; also: nearly all actives have a fitted effect of over 65% in size
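FEN1 at 10 nM preincubated with compounds 15 min at room temperature, then flap DNA substrate added at 50 nM final. Signal read at 0 and 15 min; concentration-response fitted with four-parameter Hill equation.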
APE1 inh-1 – inhibitors of human APE1 endonuclease; AID 2517; recombinant APE1, TAMRA/BHQ-2 abasic DNA cleavage fluorescence; P27695; Potency, µM (doses to about 65.8 µM), usual class: inhibitors; actives 0.35% (n = 350,000); also: nearly all actives have a fitted effect of over 55% in size
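Enzyme (0.75 nM final) and test compound are incubated 15 min at room temperature before adding 50 nM quenched THF abasic-site duplex. Cleavage dequenches TAMRA, followed at 525/598 nm over three reads one minute apart.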
APE1 dye cs – displaces fluorescent dye from DNA, flagging APE1 artifacts; shares compounds with APE1 inh-1; DNA fluorescent dye displacement counterscreen, fluorescence; Potency, µM (doses to about 28.5 µM), hits mostly inhibitors; actives 7% (n = 480);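 also: loss of thiazole orange fluorescence as the dye is displaced from duplex DNA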
Endo IV inh – Endo IV (E. coli) inhibition counter-screen; Potency, µM (top dose mostly 27.1 µM), usual class: inhibitors; E. coli Endo IV, fluorogenic AP-site DNA cleavage; shares compounds with APE1 inh-1; actives 4% (n = 560)
APE1 inh-2 – confirmation of inhibitors of human APE1 endonuclease; shares compounds with APE1 inh-1; purified APE1, fluorogenic abasic-site DNA cleavage; Potency, µM (doses to about 57.1 µM), actives largely listed as inhibitors; actives 44% (n = 750); AID 2572; also: nearly all actives have a fitted effect of over 30% in size
APE1 FP – APE1 (human) DNA binding inhibition, fluorescence polarization; shares compounds with APE1 inh-1; APE1 binding to TAMRA-labelled double-stranded DNA, fluorescence polarization displacement; Potency, µM (top dose mostly 28.5 µM), usual class: inhibitors; actives 7% (n = 480); AID 2573
RECQ1 inh-2 – confirmation of human RECQ1 helicase inhibitors; shares compounds with RECQ1 inh-1; recombinant RECQ1 DNA unwinding, red fluorescence; Potency, µM (doses to about 119 µM), usual class: inhibitors; actives 15% (n = 1,100); AID 504841; also: nearly all actives have a fitted effect of over 50% in size
FEN1 inh-2 – confirmation of human FEN1 inhibitors; shares compounds with FEN1 inh-1; FEN1 flap cleavage, TAMRA/BHQ2 fluorogenic DNA substrate; Potency, µM, actives largely listed as inhibitors; actives 79% (n = 880); AID 720498; also: nearly all actives have a fitted effect of over 60% in size
WRN helicase inh-2 – WRN helicase inhibition, cherry-pick retest; actives 63% (n = 610); WRN helicase DNA unwinding, fluorescence kinetic; shares compounds with WRN helicase inh-1; Potency, µM (titrated, usually from 57.1 µM), actives largely listed as inhibitors; also: nearly all actives have a fitted effect of over 65% in size
TO displacement – DNA binding via thiazole orange displacement | shares compounds with WRN helicase inh-1 | thiazole orange DNA binding displacement, fluorescence | Potency, µM (top dose mostly 57.1 µM), usual class: inhibitors | actives 10% (n = 610);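 also: drop in dye fluorescence marks compound binding to DNA; nearly all actives have a fitted effect of over 60% in size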
BLM helicase inh-2 – BLM helicase inhibition, WRN selectivity check; actives 60% (n = 610); shares compounds with WRN helicase inh-1; Potency, µM (top dose mostly 57.1 µM), most hits filed as inhibitors; Recombinant BLM helicase DNA unwinding, red fluorescence; also: nearly all actives have a fitted effect of over 60% in size
Each line names hits and unclear results; the compound was inactive in the other large screens (follow-up assays come after a bar, where shown). A selection: hits, their analogues and other compounds. The true share with any hit is near 1%. Calls follow the shape of the dose curve; as a rule, active = well fitted curve in the direction sought with a large enough effect; inconclusive = small, poorly fitted or top-dose-only effect, or another doubt; inactive = no such curve, though single readings can be large; an effect the other way counts as inactive or inconclusive.

O=C(O)c1ccccc1NS(=O)(=O)c1ccc(NN=Cc2ccc(F)cc2)c([N+](=O)[O-])c1	WRN helicase inh-1 inconclusive (no result: RECQ1 inh-1, BLM helicase inh-1)
Cn1nc([N+](=O)[O-])nc1S(C)(=O)=O	APE1 inh-1 inconclusive | APE1 dye cs inactive | Endo IV inh inactive | APE1 inh-2 inconclusive | APE1 FP inactive
Cc1cccc(N2NC(=O)/C(=C/c3ccc(-c4ccc(Cl)c(C(=O)O)c4)o3)C2=O)c1	RECQ1 inh-1 inconclusive, WRN helicase inh-1 39.8µM, FEN1 inh-1 inconclusive, APE1 inh-1 17.8µM (no result: L3MBTL1 block) | APE1 dye cs inactive | Endo IV inh inactive | APE1 inh-2 inconclusive | APE1 FP inactive | WRN helicase inh-2 9.61µM | TO displacement inconclusive | BLM helicase inh-2 9.61µM
O=C1CC(=O)N(Cc2ccco2)C(=O)N1	RECQ1 inh-1 inconclusive, L3MBTL1 block 3.16µM, WRN helicase inh-1 25.1µM, FEN1 inh-1 28.2µM, APE1 inh-1 10µM | APE1 dye cs inactive | Endo IV inh inactive | APE1 inh-2 5.62µM | APE1 FP inactive | RECQ1 inh-2 inconclusive | FEN1 inh-2 23.9 | WRN helicase inh-2 7.64µM | TO displacement inactive | BLM helicase inh-2 4.29µM
O=C1NN(c2ccccc2)C(=O)/C1=C/c1ccc(-c2ccc(Cl)c(C(=O)O)c2)o1	RECQ1 inh-1 inconclusive, WRN helicase inh-1 35.5µM, FEN1 inh-1 inconclusive, APE1 inh-1 12.6µM (no result: L3MBTL1 block) | APE1 dye cs inconclusive | Endo IV inh inactive | APE1 inh-2 22.4µM | APE1 FP inconclusive | WRN helicase inh-2 19.2µM | TO displacement inactive | BLM helicase inh-2 inconclusive
